# For some of these results: Results with a measured potency or affinity are listed apart.
# How the values were obtained:
# Parameters in all cases: scale not given: direction of the effect not stated beside the values
# [1] = molecular target: Protein translocase subunit SecA (Escherichia coli (strain K12)) (UniProt P10408); assay: Assay to Identify E. coli SecA ATPase Inhibitors; format: functional; conditions: 30 µM
# [2] = molecular target: T1, Ubiquitin-activating enzyme e1, putative (Leishmania donovani (strain BPK282A1)) (UniProt E9BSI1); assay: Leishmania donovani Ubiquitin Activating Enzyme (LdE1); format: functional; conditions: 30 µM
# T1 sequence (whole entry): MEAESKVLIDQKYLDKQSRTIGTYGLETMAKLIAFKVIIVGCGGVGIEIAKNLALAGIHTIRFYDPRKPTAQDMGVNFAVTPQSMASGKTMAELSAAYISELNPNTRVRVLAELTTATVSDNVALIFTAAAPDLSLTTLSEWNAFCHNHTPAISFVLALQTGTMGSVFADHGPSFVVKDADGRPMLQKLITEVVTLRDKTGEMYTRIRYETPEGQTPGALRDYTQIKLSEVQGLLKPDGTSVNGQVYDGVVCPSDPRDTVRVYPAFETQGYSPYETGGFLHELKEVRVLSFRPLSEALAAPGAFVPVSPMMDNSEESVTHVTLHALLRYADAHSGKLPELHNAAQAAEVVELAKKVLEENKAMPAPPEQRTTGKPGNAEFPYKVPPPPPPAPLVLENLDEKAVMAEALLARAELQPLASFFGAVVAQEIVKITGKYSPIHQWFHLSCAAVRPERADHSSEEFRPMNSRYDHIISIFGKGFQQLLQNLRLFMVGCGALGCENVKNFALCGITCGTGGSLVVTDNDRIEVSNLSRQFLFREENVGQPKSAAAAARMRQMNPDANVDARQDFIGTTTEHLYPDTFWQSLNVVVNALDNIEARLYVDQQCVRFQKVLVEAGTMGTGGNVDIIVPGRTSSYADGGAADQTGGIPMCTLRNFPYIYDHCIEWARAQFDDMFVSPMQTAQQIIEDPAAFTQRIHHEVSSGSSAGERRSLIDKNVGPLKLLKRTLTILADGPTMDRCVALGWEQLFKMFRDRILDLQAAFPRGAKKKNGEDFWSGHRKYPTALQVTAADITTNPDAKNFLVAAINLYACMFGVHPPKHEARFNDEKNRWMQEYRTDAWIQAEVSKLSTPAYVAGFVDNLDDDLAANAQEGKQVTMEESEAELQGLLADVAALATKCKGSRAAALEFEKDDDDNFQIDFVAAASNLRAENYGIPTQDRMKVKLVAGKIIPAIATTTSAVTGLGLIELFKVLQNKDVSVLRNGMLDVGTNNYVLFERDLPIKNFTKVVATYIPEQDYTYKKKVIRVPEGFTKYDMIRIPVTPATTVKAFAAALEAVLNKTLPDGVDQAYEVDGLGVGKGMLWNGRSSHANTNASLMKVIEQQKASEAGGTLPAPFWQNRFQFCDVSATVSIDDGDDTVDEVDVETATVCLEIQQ
# [3] = molecular target: Sialic acid-binding Ig-like lectin 9 (Homo sapiens) (UniProt Q9Y336); assay: Hs-Siglec9 ALPHAscreen SOP 20170721; conditions: 10 µM
# Trypanosoma cruzi = assay: Trypanosoma cruzi phosphomannomutase and mannose-1-phosphate guanylyltransferase assay; format: functional; conditions: 10 µM
# [4] = molecular target: T2, Arginase-2, mitochondrial (Homo sapiens) (UniProt P78540); assay: in vitro enzyme assay to detect the production of urea directly proportional to the activity of Arginase II; format: functional; conditions: 33.3 µM; further: in the data most compounds retested in dose-response had high values
# T2 sequence (whole entry): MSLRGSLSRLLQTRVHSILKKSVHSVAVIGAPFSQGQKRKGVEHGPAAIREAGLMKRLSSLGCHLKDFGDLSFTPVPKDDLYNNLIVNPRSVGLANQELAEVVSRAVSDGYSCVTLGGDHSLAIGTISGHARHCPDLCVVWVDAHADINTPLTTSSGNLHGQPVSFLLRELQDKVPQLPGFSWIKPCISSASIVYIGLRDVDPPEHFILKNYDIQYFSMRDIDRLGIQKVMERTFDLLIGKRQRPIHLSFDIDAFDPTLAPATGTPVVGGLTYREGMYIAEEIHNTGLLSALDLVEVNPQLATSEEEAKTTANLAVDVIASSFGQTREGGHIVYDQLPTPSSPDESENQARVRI
# [5] = molecular target: T3, Proteasome subunit beta (Trypanosoma cruzi) (UniProt O96673); assay: Trypanosoma cruzi proteasome chymotrypsin-like activity (TcProtChymo) assay.; further: in the data most compounds retested in dose-response had high values; format: functional; conditions: 9.37 µM
# T3 sequence (whole entry): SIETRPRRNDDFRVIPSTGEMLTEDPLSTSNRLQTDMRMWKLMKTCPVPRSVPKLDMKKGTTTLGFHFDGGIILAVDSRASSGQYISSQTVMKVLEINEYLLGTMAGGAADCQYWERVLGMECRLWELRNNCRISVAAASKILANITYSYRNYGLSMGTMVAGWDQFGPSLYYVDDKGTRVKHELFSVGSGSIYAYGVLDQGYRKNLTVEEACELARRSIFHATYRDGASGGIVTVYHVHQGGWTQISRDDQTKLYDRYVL
# Homo sapiens = species on record: Homo sapiens; assay: To identify inhibition of the IFN signalling (Jak-Stat) pathway via expression of an eGFP reporter gene under the control of an IFN-stimulated response element (ISRE) containing MxA promoter.; format: functional; conditions: 30 µM
# [6] = molecular target: T4, Tyrosyl-tRNA synthetase, putative (Trypanosoma cruzi (strain CL Brener)) (UniProt Q4DSP6); assay: Trypanosoma cruzi tyrosyl tRNA synthetase (TcYRS) _High Tyrosine SOP; format: functional; conditions: 30 µM; further: in the data most compounds retested in dose-response had high values
# T4 sequence (whole entry): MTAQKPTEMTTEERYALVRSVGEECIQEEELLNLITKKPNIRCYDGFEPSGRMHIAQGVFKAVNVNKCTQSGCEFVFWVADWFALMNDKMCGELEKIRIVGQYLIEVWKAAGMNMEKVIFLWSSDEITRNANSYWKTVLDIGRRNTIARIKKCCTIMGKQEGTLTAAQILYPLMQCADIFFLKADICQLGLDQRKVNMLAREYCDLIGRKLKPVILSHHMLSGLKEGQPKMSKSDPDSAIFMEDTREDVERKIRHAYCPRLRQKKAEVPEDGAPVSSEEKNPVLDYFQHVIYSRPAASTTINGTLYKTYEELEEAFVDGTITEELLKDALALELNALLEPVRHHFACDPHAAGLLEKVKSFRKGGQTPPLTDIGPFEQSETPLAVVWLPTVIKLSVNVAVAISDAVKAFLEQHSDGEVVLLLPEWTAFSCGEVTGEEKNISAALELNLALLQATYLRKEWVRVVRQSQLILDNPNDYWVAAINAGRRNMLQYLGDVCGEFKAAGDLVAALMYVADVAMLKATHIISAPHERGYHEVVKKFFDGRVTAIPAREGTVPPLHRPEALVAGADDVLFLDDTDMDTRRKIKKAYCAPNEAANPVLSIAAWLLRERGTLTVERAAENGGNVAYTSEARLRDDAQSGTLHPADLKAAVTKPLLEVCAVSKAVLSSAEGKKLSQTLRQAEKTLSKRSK
# [7] = molecular target: T4, Tyrosyl-tRNA synthetase, putative (Trypanosoma cruzi (strain CL Brener)); assay: Trypanosoma cruzi tyrosyl tRNA synthetase (TcYRS) SOP; format: functional; conditions: 30 µM
# [8] = molecular target: Chromo domain-containing protein 1 (Saccharomyces cerevisiae (strain ATCC 204508 / S288c) (Baker's yeast)) (UniProt P32657); assay: ScCHD-1 Enzyme Inhibition Assay; format: functional; conditions: 30 µM; further: in the data most compounds retested in dose-response had high values
# Sequence of Chromo domain-containing protein 1 (Saccharomyces cerevisiae (strain ATCC 204508 / S288c) (Baker's yeast)) (P32657 whole entry, the tested form may be a part): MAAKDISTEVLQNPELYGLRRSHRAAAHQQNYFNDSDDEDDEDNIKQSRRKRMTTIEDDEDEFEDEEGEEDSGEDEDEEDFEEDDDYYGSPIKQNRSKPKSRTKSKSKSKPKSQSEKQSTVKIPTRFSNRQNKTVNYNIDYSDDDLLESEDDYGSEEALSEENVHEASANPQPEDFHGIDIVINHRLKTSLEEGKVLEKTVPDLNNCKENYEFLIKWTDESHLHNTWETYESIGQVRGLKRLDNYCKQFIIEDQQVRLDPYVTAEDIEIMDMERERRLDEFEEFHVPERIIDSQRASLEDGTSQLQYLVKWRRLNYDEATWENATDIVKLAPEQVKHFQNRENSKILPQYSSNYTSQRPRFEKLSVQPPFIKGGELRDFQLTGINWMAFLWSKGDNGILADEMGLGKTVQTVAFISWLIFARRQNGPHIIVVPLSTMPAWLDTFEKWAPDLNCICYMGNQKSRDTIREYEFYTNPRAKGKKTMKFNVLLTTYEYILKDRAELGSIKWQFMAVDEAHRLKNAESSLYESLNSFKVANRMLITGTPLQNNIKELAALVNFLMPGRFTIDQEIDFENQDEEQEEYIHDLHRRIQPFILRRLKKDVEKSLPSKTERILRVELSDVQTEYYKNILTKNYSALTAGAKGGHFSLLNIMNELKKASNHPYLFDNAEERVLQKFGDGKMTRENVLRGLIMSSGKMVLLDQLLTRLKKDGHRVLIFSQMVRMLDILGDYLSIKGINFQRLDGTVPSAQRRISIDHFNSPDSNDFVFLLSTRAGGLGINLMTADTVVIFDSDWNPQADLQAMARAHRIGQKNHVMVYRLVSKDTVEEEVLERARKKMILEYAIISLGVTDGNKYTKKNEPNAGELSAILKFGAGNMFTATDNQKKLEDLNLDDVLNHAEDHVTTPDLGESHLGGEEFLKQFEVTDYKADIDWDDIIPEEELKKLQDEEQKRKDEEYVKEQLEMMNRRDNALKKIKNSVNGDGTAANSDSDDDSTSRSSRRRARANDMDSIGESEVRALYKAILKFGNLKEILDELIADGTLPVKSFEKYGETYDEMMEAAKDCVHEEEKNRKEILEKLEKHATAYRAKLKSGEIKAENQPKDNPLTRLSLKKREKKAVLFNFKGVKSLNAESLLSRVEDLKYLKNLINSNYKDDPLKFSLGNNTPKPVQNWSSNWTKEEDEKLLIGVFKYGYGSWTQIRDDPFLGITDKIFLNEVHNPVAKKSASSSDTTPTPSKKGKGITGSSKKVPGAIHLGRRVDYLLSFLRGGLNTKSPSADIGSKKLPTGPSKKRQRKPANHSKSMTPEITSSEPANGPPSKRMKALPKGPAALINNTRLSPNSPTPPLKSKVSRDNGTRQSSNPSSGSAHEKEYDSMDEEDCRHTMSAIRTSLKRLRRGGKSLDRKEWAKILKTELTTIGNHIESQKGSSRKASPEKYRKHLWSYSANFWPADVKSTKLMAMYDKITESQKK
# Sequence of Sialic acid-binding Ig-like lectin 9 (Homo sapiens) (Q9Y336 whole entry): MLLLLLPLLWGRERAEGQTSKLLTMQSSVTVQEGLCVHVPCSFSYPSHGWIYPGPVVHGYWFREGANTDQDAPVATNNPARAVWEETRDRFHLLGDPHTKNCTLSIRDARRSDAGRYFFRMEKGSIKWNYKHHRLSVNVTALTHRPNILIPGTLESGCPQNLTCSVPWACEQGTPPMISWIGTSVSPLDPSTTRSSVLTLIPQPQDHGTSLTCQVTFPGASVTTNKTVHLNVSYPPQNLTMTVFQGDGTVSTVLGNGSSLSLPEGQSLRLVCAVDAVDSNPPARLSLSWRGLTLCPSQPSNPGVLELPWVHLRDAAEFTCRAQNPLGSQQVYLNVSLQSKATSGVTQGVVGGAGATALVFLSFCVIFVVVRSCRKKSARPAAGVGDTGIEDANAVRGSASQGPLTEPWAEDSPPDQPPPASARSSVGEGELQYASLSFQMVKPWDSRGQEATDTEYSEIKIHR
# Sequence of Protein translocase subunit SecA (Escherichia coli (strain K12)) (P10408 whole entry): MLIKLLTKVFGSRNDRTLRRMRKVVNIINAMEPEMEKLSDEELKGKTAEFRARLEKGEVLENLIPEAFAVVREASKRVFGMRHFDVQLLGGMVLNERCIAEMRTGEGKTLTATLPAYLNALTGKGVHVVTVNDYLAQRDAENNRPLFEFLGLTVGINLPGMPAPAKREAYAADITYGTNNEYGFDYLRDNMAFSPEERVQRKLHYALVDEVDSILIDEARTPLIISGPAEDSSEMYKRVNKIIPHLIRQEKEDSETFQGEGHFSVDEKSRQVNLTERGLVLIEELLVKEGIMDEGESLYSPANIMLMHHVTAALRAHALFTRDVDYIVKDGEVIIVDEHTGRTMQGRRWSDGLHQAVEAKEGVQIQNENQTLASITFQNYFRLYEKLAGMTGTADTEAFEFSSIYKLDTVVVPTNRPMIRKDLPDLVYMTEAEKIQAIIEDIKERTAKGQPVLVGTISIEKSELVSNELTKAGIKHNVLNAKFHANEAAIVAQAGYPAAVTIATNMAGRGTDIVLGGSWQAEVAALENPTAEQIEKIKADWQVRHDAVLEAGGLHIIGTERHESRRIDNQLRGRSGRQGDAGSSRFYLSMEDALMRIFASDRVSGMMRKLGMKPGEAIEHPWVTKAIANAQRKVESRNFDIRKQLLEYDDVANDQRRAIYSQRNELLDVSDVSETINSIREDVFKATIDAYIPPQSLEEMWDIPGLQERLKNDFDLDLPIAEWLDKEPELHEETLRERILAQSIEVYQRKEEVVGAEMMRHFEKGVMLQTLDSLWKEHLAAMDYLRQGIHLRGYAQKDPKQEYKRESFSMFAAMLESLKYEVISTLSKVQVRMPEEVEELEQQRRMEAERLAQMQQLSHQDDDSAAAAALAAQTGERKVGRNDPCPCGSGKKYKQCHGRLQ
SMILES,Percent Effect [1],Percent Effect [2],Percent Effect [3],Percent Effect (Trypanosoma cruzi),Percent Effect [4],Percent Effect [5],Percent Effect (Homo sapiens),Percent Effect [6],Percent Effect [7],Percent Effect [8]
CC(=O)N1CCc2c(nc(-c3ccncc3)nc2N(C)CC(O)CO)C1 (stereo not given),-4.98%,2.7%,3.26%,-2.62%,5.94%,3.94%,12.2%,5.85%,14.6%,-4.24%
O=C(NCc1ccccc1)[C@H]1C[C@@H]2CN(S(=O)(=O)C3CC3)C[C@H]1O2,-3.6%,1.3%,-4.1%,-3.99%,-1.22%,14.4%,14.4%,3.68%,7.69%,1.77%
COCC1CN(CC2CC2)Cc2nn(C)cc21 (stereo not given),-8.74%,-1.3%,-2.43%,-6.91%,2.02%,10.5%,4.75%,1.58%,-5.13%,-3.01%
O=C1NC2(CCN(Cc3cccnc3)CC2)CC1c1ccncc1 (stereo not given),-3.31%,6.49%,-5.51%,-7.69%,-0.405%,19%,-18.7%,1.58%,10.3%,4.74%
Cc1noc(C2CCN(C(=O)CCNc3ncccn3)CC2)n1,-0.897%,12.8%,-14%,5.92%,0%,9.98%,14.8%,6.22%,22.9%,-4.88%
Cc1ncccc1NC(=O)C1=NOC2(CCN(Cc3nccs3)C2)C1 (stereo not given),-7.98%,-14.3%,2.46%,-0.682%,4.45%,17.7%,-6.55%,6.84%,15.4%,5.53%
CCOC(=O)N1CCN(C(=O)c2sc(-c3ccccc3F)nc2C)CC1,-2.12%,5.41%,6.21%,0.097%,30.4%,13.5%,-3.93%,4.79%,14.6%,-4.07%

# Source: ChEMBL document CHEMBL3988442, “University of Dundee, Small-Polar-MMV Screening Library” (2021)
